Test systems include NCI-H23 lung; NCI-H226 lung; NCI-H322M lung; HOP-62 NSCLC; NCI-H460 lung; HOP-92 NSCLC; NCI-H522 lung; A549/ATCC NSCLC; 786-0 renal; COLO 205 colon; DU-145 prostate; K-562 leukemia; MALME-3M melanoma; MDA-MB-231 breast; RXF 393 renal; SF-268 CNS; SF-295 CNS; SF-539 CNS; UACC-257 melanoma; M14 melanoma.
Assay in all cases: NCI-60 one-dose screen, 48 h (100 = growth as untreated, 0 = no growth, -100 = all killed)
Common to all, as to conditions: 10 µM unless noted

Data on nine compounds can be found in PubChem BioAssay (NCI).

The panel holds about 83,000 compounds, 20% with a hit somewhere; the sample as a whole holds those more often.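 Cells were grown in 96-well plates and exposed to the test compound at a single concentration for 48 hours; results are reported as percent growth, with values below 10 considered active.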 Values without a mark were called inactive. Activity calls are given as the source filed them.

Regarding `C#Cc1ccc2c(c1)C(c1ccccc1F)=NCC(=O)N2C`, the growth is 57.8% in the assay with NCI-H23 lung; 73.1% in the assay with NCI-H226 lung; 69.6% in the assay with NCI-H322M lung; 48.3% in the assay with HOP-62 NSCLC; 18.9% with NCI-H460 lung; 73.2% with HOP-92 NSCLC. For the same compound, the growth was 8.61% (active) in the assay with NCI-H522 lung; 47.9% in the assay on A549/ATCC NSCLC; 63.4% in the assay on 786-0 renal; 18.4% in the assay on COLO 205 colon; 69.9% in the assay with DU-145 prostate; 16.7% with K-562 leukemia. In addition, the growth in the assay with MALME-3M melanoma is 76.7%; with MDA-MB-231 breast it was 50.6%; with RXF 393 renal it was 73.8%; in the assay with SF-268 CNS, 56.3%; in the assay on SF-295 CNS it was 35.6%; with SF-539 CNS it was 53%. Moreover, the growth is 67.1% in the assay on UACC-257 melanoma and 16.9% in the assay on M14 melanoma.
On to `C=CC12CCN(CC1)C(C(O)c1ccnc3ccc(OC)cc13)C2` (stereo not given), for which the growth with NCI-H23 lung is 100%; in the assay on NCI-H226 lung it was 89.3%; in the assay on NCI-H322M lung, 93.2%; in the assay on HOP-62 NSCLC, 97.5%; in the assay with NCI-H460 lung, 89%; in the assay with HOP-92 NSCLC, 75.2%. For the same compound, the growth in the assay with NCI-H522 lung is 89%; in the assay on A549/ATCC NSCLC, 76.1%; with 786-0 renal, 79%; in the assay on COLO 205 colon, -91.5% (active); with DU-145 prostate, 107%; with K-562 leukemia, 17.6%. Besides, the growth with MALME-3M melanoma is 26.2%; in the assay with MDA-MB-231 breast it was 51.2%; with RXF 393 renal, 45.9%; with SF-268 CNS, 83.7%; in the assay on SF-295 CNS, 72.3%; in the assay with SF-539 CNS it was 89.8%. The growth was 52.4% with UACC-257 melanoma and 72.3% in the assay on M14 melanoma.
On to `Cc1ccccc1NC(=NCCCN1CC1)Nc1ccccc1C`, for which the growth with NCI-H23 lung is 97.7%; with NCI-H226 lung, 83.1%; in the assay on NCI-H322M lung, 97.6%; in the assay with HOP-62 NSCLC, 119%; in the assay with NCI-H460 lung, 81.7%; in the assay with HOP-92 NSCLC it was 77.2%. Moreover, the growth in the assay on NCI-H522 lung was 84.9%; in the assay with A549/ATCC NSCLC, 86.4%; in the assay with 786-0 renal, 100%; in the assay with COLO 205 colon, 102%; with DU-145 prostate, 90.1%; with K-562 leukemia, 94%. Further, the growth in the assay with MALME-3M melanoma was 105%; in the assay with MDA-MB-231 breast, 64.4%; in the assay with RXF 393 renal, 85.3%; with SF-268 CNS it was 86.5%; with SF-295 CNS, 103%; with SF-539 CNS it was 109%. For the same compound, the growth in the assay on UACC-257 melanoma was 103%; in the assay with M14 melanoma, 91.3%.
`CC1(C)C(C(=O)c2cn(CCCCF)c3ccccc23)C1(C)C`: the growth with NCI-H23 lung was 85.4%; with NCI-H226 lung it was 82.1%; in the assay on NCI-H322M lung, 112%; in the assay on HOP-62 NSCLC, 92.9%; with NCI-H460 lung, 103%; in the assay on HOP-92 NSCLC it was 98%. Moreover, the growth was 56.9% in the assay on NCI-H522 lung; 78.5% in the assay on A549/ATCC NSCLC; 99.3% in the assay with 786-0 renal; 99.5% in the assay with COLO 205 colon; 105% in the assay on DU-145 prostate; 71.3% with K-562 leukemia. The growth in the assay on MALME-3M melanoma is 92.9%; in the assay with MDA-MB-231 breast, 94%; in the assay with RXF 393 renal, 84.5%; with SF-268 CNS, 98.8%; with SF-295 CNS, 91.5%; with SF-539 CNS it was 93.2%. For the same compound, the growth is 81.1% in the assay with UACC-257 melanoma and 95% with M14 melanoma.
On to `C=C1C(=O)O[C@H]2[C@H]1CC/C(COC(=O)C(=O)c1cn(Cc3ccccc3)c3ccccc13)=C\CC[C@@]1(C)O[C@@H]21`, for which the growth is -51.7% (active) in the assay with NCI-H23 lung; -70.3% (active) in the assay with NCI-H226 lung; -25.6% (active) in the assay on NCI-H322M lung; 2.07% (active) in the assay with HOP-62 NSCLC; -11.4% (active) with NCI-H460 lung; -46.7% (active) in the assay on HOP-92 NSCLC. The growth in the assay with NCI-H522 lung is -69% (active); in the assay on A549/ATCC NSCLC it was -42.7% (active); in the assay on 786-0 renal it was -75.3% (active); with COLO 205 colon, -52.4% (active); in the assay on DU-145 prostate it was -54.1% (active); with K-562 leukemia it was 5.58% (active). For the same compound, the growth was -41.7% (active) in the assay on MALME-3M melanoma; -57.2% (active) in the assay on MDA-MB-231 breast; -90.2% (active) in the assay on RXF 393 renal; -57.5% (active) with SF-268 CNS; 18.8% with SF-295 CNS; -51.3% (active) in the assay with SF-539 CNS. Besides, the growth is -65.4% (active) with UACC-257 melanoma and -66% (active) in the assay on M14 melanoma.
Turning to `O=[N+]([O-])c1cnc[nH]1`, the growth in the assay on NCI-H23 lung was 103%; in the assay on NCI-H226 lung, 105%; with NCI-H322M lung it was 121%; with HOP-62 NSCLC it was 106%; in the assay with NCI-H460 lung it was 108%; in the assay on HOP-92 NSCLC, 93.7%. The growth in the assay on NCI-H522 lung was 106%; in the assay with A549/ATCC NSCLC, 103%; in the assay with 786-0 renal, 112%; in the assay on COLO 205 colon, 119%; in the assay with DU-145 prostate, 116%; in the assay with K-562 leukemia, 123%. Moreover, the growth is 112% in the assay with MALME-3M melanoma; 101% in the assay with MDA-MB-231 breast; 128% with RXF 393 renal; 106% in the assay with SF-268 CNS; 104% with SF-295 CNS; 110% with SF-539 CNS. Also, the growth was 103% with UACC-257 melanoma and 119% in the assay on M14 melanoma.
On to `COc1ccc(Nc2ccc([N+](=O)[O-])cc2[N+](=O)[O-])cc1CN(CCCl)CCCl`, for which the growth in the assay with NCI-H23 lung was 18.4%; with NCI-H226 lung, 39.7%; in the assay on NCI-H322M lung, 45.8%; in the assay on HOP-62 NSCLC, 35.8%; in the assay on NCI-H460 lung, 7.13% (active); in the assay with HOP-92 NSCLC, 39.2%. In addition, the growth was 21.1% in the assay on NCI-H522 lung; 33.5% in the assay on A549/ATCC NSCLC; 18.4% with 786-0 renal; 38% in the assay on COLO 205 colon; 35.8% with DU-145 prostate; 24.4% in the assay on K-562 leukemia. Further, the growth in the assay with MALME-3M melanoma is 55.1%; in the assay with MDA-MB-231 breast, 44.1%; in the assay on RXF 393 renal it was -1.08% (active); with SF-268 CNS, 24.9%; in the assay with SF-295 CNS, 37.6%; with SF-539 CNS, 15.9%. Also, the growth was 62.9% with UACC-257 melanoma and 46.7% with M14 melanoma.
With `CC12CCC=CC1CCC1C2CCC2(C)C(c3ccc(=O)oc3)CCC12O` (stereo not given), the growth with NCI-H23 lung is -64% (active); with NCI-H226 lung it was -92.3% (active); in the assay on NCI-H322M lung it was -22.5% (active); with HOP-62 NSCLC, -71.9% (active); in the assay with NCI-H460 lung, -69.3% (active); in the assay on HOP-92 NSCLC, -10.7% (active). Also, the growth was -27.9% (active) in the assay with NCI-H522 lung; -52.1% (active) in the assay on A549/ATCC NSCLC; -51.1% (active) with 786-0 renal; -50.9% (active) in the assay on COLO 205 colon; -97.4% (active) with DU-145 prostate; 0.925% (active) in the assay on K-562 leukemia. Moreover, the growth is -48.4% (active) in the assay with MALME-3M melanoma; -5.15% (active) with MDA-MB-231 breast; -47.2% (active) in the assay with RXF 393 renal; -62.8% (active) in the assay on SF-268 CNS; -60% (active) with SF-295 CNS; -90.3% (active) with SF-539 CNS. The growth in the assay with UACC-257 melanoma is -70.3% (active); in the assay with M14 melanoma it was -30.3% (active).
With `O=C(N/N=C/c1ccc(N(CCCl)CCCl)cc1)c1cccc2ccccc12`, the growth is 85.7% with NCI-H23 lung; 74.3% with NCI-H226 lung; 102% in the assay with NCI-H322M lung; 59.5% in the assay with HOP-62 NSCLC; 47% in the assay with NCI-H460 lung; 55.5% in the assay with HOP-92 NSCLC. In addition, the growth in the assay with NCI-H522 lung was 47.9%; in the assay with A549/ATCC NSCLC, 58.4%; with 786-0 renal, 74.2%; with COLO 205 colon, 86.3%; in the assay on DU-145 prostate, 85.3%; in the assay on K-562 leukemia it was 38.9%. Besides, the growth in the assay on MALME-3M melanoma was 84.8%; with MDA-MB-231 breast, 86.9%; in the assay on RXF 393 renal, 93.3%; in the assay with SF-268 CNS, 77.4%; in the assay with SF-295 CNS, 78.7%; with SF-539 CNS, 78.6%. Also, the growth in the assay with UACC-257 melanoma was 79.1%; in the assay on M14 melanoma, 51.7%.
